In PubChem BioAssay (NCATS):
Inconclusive results are not listed. A call without a number means that no potency is given here. Active and inactive are the calls of the source. Calls follow the shape of the dose curve; as a rule, active = well fitted inhibition curve with a large enough effect; inconclusive = small, poorly fitted or top-dose-only effect, or effect the other way; inactive = flat fitted curve, though single readings scatter.
Potency is read from the fitted curve at half-maximal effect.

Each compound was assayed against ATP-dependent 6-phosphofructokinase (Trypanosoma brucei brucei) (UniProt O15648) (assay: qHTS Assay to Find Inhibitors of T. brucei phosphofructokinase: hit validation (AID 492961)). Details: T. brucei PFK, ADP-Glo luminescence; series mostly up to 51.4 µM.
Chain of ATP-dependent 6-phosphofructokinase (Trypanosoma brucei brucei) (O15648 whole entry, looked up): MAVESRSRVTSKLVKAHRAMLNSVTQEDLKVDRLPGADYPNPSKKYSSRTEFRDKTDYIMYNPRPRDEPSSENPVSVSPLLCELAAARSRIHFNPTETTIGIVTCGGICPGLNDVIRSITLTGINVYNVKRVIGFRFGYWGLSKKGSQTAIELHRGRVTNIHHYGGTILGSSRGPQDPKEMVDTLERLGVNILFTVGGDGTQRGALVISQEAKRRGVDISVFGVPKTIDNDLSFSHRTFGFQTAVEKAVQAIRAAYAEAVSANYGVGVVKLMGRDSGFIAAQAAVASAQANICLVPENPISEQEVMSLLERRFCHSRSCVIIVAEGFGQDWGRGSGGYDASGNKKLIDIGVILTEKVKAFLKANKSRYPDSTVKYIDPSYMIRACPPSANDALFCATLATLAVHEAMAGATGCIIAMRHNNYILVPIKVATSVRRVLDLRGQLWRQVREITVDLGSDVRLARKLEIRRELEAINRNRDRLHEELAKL
Source text: NIH Molecular Libraries Probe Production Network [MLPCN] NIH Chemical Genomics Center [NCGC] Grant: 1 R03 MH092153-01 PI Name: Malcolm Walkinshaw, University of Edinburgh NCGC Assay Overview: Various species of the protozoan family Trypanosomatidae are responsible for a range of serious human diseases in tropical and subtropical areas of the world. […] Many of the disorders caused by trypanosomatids are fatal if left untreated, but most currently used drugs are inefficient and toxic. […] Oxidative metabolism involving the mitochondrial tricarboxylic acid cycle and oxidative phosphorylation are repressed in these parasites, and recent RNA interference (RNAi) experiments have shown that even partial depletion of certain individual glycolytic enzymes can lead to the death of cultured parasites. One such glycolytic enzyme, phosphofructokinase (PFK), catalyzes the formation of fructose-1,6-bisphosphate (F1,6BP) and ADP from fructose-6-phosphate (F6P) and ATP, and in many metabolic circumstances makes an important contribution to the control of flux through the glycolytic pathway. As a specific glycolytic target, PFK is particularly attractive as it catalyzes the first irreversible step in glycolysis, and structural and kinetic studies have shown very substantial and essential differences from corresponding host enzymes, allowing for the discovery of parasite-selective inhibitors. The goal of this screen is to find small-molecule inhibitors of T. brucei PFK using a biochemical assay that measures PFK activity as a function of ADP production. A luminescence-based assay for T. brucei PFK activity has been developed which uses luciferase to detect production of ADP. Traditional luciferase-based nucleotide detection reagents rely on ATP production as a direct substrate for the luciferase reaction; however, PFK catalyzes the transfer of a phosphate from ATP to F6P, resulting in the net depletion of ATP. To directly measure the ADP product of the PFK reaction, we used the ADP-Glo detection kit (Promega), which utilizes two separate reactions to 1) deplete all remaining uncatalyzed ATP and 2) convert all remaining ADP to ATP, which is then detected through a traditional luciferase-coupled reaction. Compounds were screened as a concentration-titration series that ranged from 57 uM to 0.7 nM.
NCGC Assay Protocol Summary: Substrate buffer was dispensed into white, solid 1536-well plates at 3uL/well in 0.1M triethanolamine (TEA) buffer, pH 8.0, containing final concentrations of 5 mM MgCl2, 0.01% Tween20, 0.5 mM fructose-6-phosphate (F6P) and 0.1mM ATP. Then, 23 nL of compounds or DMSO were delivered to each well using a pin tool. One uL T. brucei PFK (0.1M TEA, 0.01% Tween20, 0.1% bovine serum albumin (BSA) and 1.25nM PFK, final concentrations) was then dispensed, and plates were incubated at room temperature for 45 min. The luminescent detection reagent, ADP-Glo (Promega), was then added in two steps: the first reagent, ADP-Glo (which converts remaining uncatalyzed ATP), was added at 2.5uL/well and incubated for ten minutes at room temperature, and the second component, Kinase Detection reagent (which converts ADP to ATP as a substrate for luciferase-based luminescence), was added immediately after at 5uL/well, followed by one final ten minute room temperature incubation. The plates were measured on a ViewLux plate reader for luminescent signal using a clear filter with a one second exposure. The %Activity was determined from the corrected luminescence values. As no specific T. brucei PFK inhibitors have been identified in the literature, 1x (1.25nM) and 0x PFK enzyme controls (untreated) were included to normalize %Activity of identified inhibitors; 0x enzyme values corresponded to 100%Activity (full inhibition), while 1x PFK enzyme values were used to normalize 0%Activity (no inhibition). Concentration-response curves were fitted to the signals arising from the resulting luminescence. […]
With `CN1C(=O)CN2CCc3ccccc3C2c2cc(Cl)ccc21` (stereo not given) the Potency was “inactive”. `CC(C(=O)O)c1ccc(N2Cc3ccccc3C2=O)cc1` (stereo not given) was tested, and the Potency was “inactive”. `CC1=CCC(C(C)(C)O)CC1` (stereo not given) was tested, and the Potency was “inactive”. In the case of `C[C@@H]1CCC2[C@@H](C)[C@@H](O)O[C@@H]3O[C@@]4(C)CC[C@@H]1[C@@]23OO4` (stereo not given in full), the Potency is reported as “inactive”. With `COC(C(=O)C(O)C(C)O)C1Cc2cc3cc(OC4CC(OC5CC(O)C(O)C(C)O5)C(O)C(C)O4)c(C)c(O)c3c(O)c2C(=O)C1OC1CC(OC2CC(OC3CC(C)(O)C(O)C(C)O3)C(O)C(C)O2)C(O)C(C)O1` (stereo not given) the Potency was “inactive”. For `CCOc1ccc(N=Nc2ccc(N)cc2N)cc1`, the Potency was “inactive”. In the case of `O=CCCCC=O`, the Potency is reported as “inactive”. For `Nc1c(N=Nc2ccc(-c3ccc(N=Nc4cc(S(=O)(=O)O)c5ccccc5c4N)cc3)cc2)cc(S(=O)(=O)O)c2ccccc12`, the Potency was “inactive”. `O=C1CSC2(CCN(CCCN3c4ccccc4Sc4ccc(Cl)cc43)CC2)N1` was tested, and the Potency was “inactive”. With `C[C@]12CCC(=O)C=C1CC[C@@H]1[C@@H]2[C@@H](O)C[C@@]2(C)[C@H]1CC[C@]2(O)C(=O)COP(=O)(O)O` the Potency was “inactive”. In the case of `CC1=C(/C=C/C(C)=C/C=C/C(C)=C/C=C/C=C(C)/C=C/C=C(C)/C=C/C2=C(C)CCCC2(C)C)C(C)(C)CCC1`, the Potency is reported as “inactive”. `CCCCC(C)(O)C/C=C/[C@H]1[C@H](O)CC(=O)[C@@H]1CCCCCCC(=O)OC` (stereo not given in full) was tested, and the Potency was “inactive”. `CCC(=O)NCCC1CCc2ccc3c(c21)CCO3` (stereo not given) was tested, and the Potency was “inactive”. In the case of `Cc1ccccc1`, the Potency is reported as “inactive”. With `O=C(O)c1cc(O)c2c(c1)[O][Bi][O]2` the Potency was “inactive”. In the case of `CCCCC/C=C\C/C=C\CCCCCCCC(=O)O`, the Potency is reported as “inactive”. In the case of `CCN(CC)CCOc1ccc(-c2nc3cc(Cl)ccc3s2)cc1`, the Potency is reported as “inactive”. For `Clc1cc(Cl)c(OCC#CI)cc1Cl`, the Potency was 12.6 µM (active). With `Cc1cc(C(=O)NNCc2ccccc2)no1` the Potency was “inactive”. `CCN(CC)Cc1cc(Nc2ccnc3cc(Cl)ccc23)ccc1O` was tested, and the Potency was “inactive”. With `CC(=O)Oc1c(C)cc(OCC(O)CNC(C)C)c(C)c1C` (stereo not given) the Potency was “inactive”. For `C[C@H]1C[C@H]2[C@@H]3CCC4=CC(=O)C=C[C@]4(C)[C@@]3(F)[C@@H](O)C[C@]2(C)[C@@]1(O)C(=O)CO`, the Potency was “inactive”. With `CC(NNC(=O)c1ccccc1)c1ccccc1` (stereo not given) the Potency was “inactive”. `CCCCC(=O)O[C@]1(C(=O)CO)[C@H](C)C[C@H]2[C@@H]3CCC4=CC(=O)C=C[C@]4(C)[C@@]3(F)[C@@H](O)C[C@@]21C` was tested, and the Potency was “inactive”. With `O=S(=O)(O)c1cc(O)c2c(N=Nc3ccc(Nc4ccccc4)c4c(S(=O)(=O)O)cccc34)cc(S(=O)(=O)O)cc2c1` the Potency was “inactive”. With `COc1cc(-c2ccc(-[n+]3nc(-c4ccccc4)nn3-c3ccc([N+](=O)[O-])cc3)c(OC)c2)ccc1-[n+]1nc(-c2ccccc2)nn1-c1ccc([N+](=O)[O-])cc1` the Potency was “inactive”. With `CC[C@@]1(O)C(=O)OCc2c1cc1n(c2=O)Cc2cc3c([N+](=O)[O-])cccc3nc2-1` the Potency was “inactive”. `O=S(=O)(O)O` was tested, and the Potency was “inactive”. With `COCC(=O)Nc1cc(Sc2ccccc2)ccc1N=C(NC(=O)OC)NC(=O)OC` the Potency was “inactive”. `CCCCCCCC(=O)O` was tested, and the Potency was “inactive”. `CCOC(=O)C1=C(C)NC(C)=C(C(=O)OCC)C1c1ccccc1C=CC(=O)OC(C)(C)C` was tested, and the Potency was “inactive”. In the case of `CC1(C)S[C@@H]2[C@H](NC(=O)[C@@H](NC(=O)N3CCNC3=O)c3ccccc3)C(=O)N2[C@H]1C(=O)O`, the Potency is reported as “inactive”. For `COC(F)(F)C(Cl)Cl`, the Potency was “inactive”. In the case of `O=C(Nc1ccc(Br)cc1)c1cc(Br)c(Br)s1`, the Potency is reported as “inactive”. In the case of `CC(O)CO` (stereo not given), the Potency is reported as “inactive”. With `CO[C@H]1C[C@@H]2CC[C@@H](C)[C@@](O)(O2)C(=O)C(=O)N2CCCC[C@H]2C(=O)O[C@H]([C@H](C)C[C@@H]2CC[C@@H](OCCO)[C@H](OC)C2)CC(=O)[C@H](C)/C=C(\C)[C@@H](O)[C@@H](OC)C(=O)[C@H](C)C[C@H](C)/C=C/C=C/C=C/1C` the Potency was “inactive”. In the case of `CC(=O)Oc1cc(C)c(OC(C)=O)c2ccccc12`, the Potency is reported as “inactive”. With `CO[C@H](C(=O)[C@@H](O)[C@@H](C)O)C1Cc2cc3cc(O[C@H]4C[C@@H](O[C@H]5C[C@@H](O)[C@H](O)[C@@H](C)O5)[C@@H](O)[C@@H](C)O4)c(C)c(O)c3c(O)c2C(=O)[C@H]1O[C@H]1C[C@@H](O[C@H]2C[C@@H](O[C@H]3C[C@](C)(O)[C@H](O)[C@@H](C)O3)[C@H](O)[C@@H](C)O2)[C@H](O)[C@@H](C)O1` (stereo not given in full) the Potency was “inactive”. For `CCOC(C)=O`, the Potency was “inactive”. For `CCCCCCCC/C=C\CCCCCCCC(=O)O`, the Potency was “inactive”.
